Measured values published in PubChem BioAssay.
Inconclusive results are not listed.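 How the source made its calls, unless noted: active means viability increase at or above a cutoff of the median across tested compounds plus 3 SD (cut at about 8.5% in these data, passing the limit was not always enough); inconclusive means some gains above the cutoff, reason not given; inactive means the rest.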

Key:
[1] = OD615 S. cerevisiae growth inhibition, permissive medium, pilot counter-assay, permissive growth control for S. cerevisiae lifespan shortening project (AID 705;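 active means growth inhibition above 25% in both replicates, a cutoff set 3 SD above the mean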); conditions: OD615, 24 h, at 10 µM, stronger effect = higher value
[2] = Restrictive medium S. cerevisiae growth inhibition, OD615, pilot screen of yeast lifespan reduction project, restrictive growth control (AID 706;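 active means growth inhibition above a set limit, 3 SD over mean compound inhibition, in both replicates, cut at about 43% in these data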;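 further: modified DeaD lifespan yeast strain shifted to restrictive glucose medium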); conditions: OD615, 48 h, at 10 µM, stronger effect = higher value
[3] = viability gain of MRP-1-high H69AR cells under doxorubicin, pilot screen, MRP-1 activator project, CellTiter-Glo, duplicate (AID 807); conditions: H69AR viability with doxorubicin, CellTiter-Glo luminescence; at 10 µM; stronger effect = higher value;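 further: compound pretreatment 18-22 h then 72 h combined with doxorubicin; 0% = doxorubicin alone and 100% = vehicle without doxorubicin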
[4] = RAM signaling pathway blockade in yeast – S. cerevisiae, Pdr1DBD-CYC8 efflux-inhibited sensitized strain, primary screen (AID 1298;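 active means RAM network inhibition above 8.4% in each of two replicates, 3 SD over the compound average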;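 further: 0% = DMSO untreated cells without growth and 100% = 10 µM 1-NA-PP1 full growth; higher means more yeast growth rescued from 5-FOA killing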); conditions: S. cerevisiae cbk1-as DSE1-URA3 strain, 5-FOA growth OD615, 2 d; at 50 µM; stronger effect = higher value
[5] = growth suppression of beta-catenin knockout HCT116, pilot screen, human colon tumor cells (AID 823;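 active means cell viability at or below a set limit in both duplicate runs, the limit being the all-compound median minus 4 SD, cut at about 23% in these data, passing the limit was not always enough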;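 further: 0% = wells killed by 20 µM Hyamine and 100% = untreated DMSO cell wells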); conditions: CellTiter-Glo, 60 h, at 10 µM, stronger effect = lower value
[6] = growth suppression of PTEN-deleted HCT116, pilot screen, cell-based, HCT116 clonal line, CellTiter-Glo (AID 824;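 active means viability at or below 27.92% in each of two runs, the all-compound median minus 4 SD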;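 further: 0% = 20 µM Hyamine control and 100% = vehicle cell control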); conditions: 60 h, at 10 µM, stronger effect = lower value

CCN1CCN(c2cc(C)c3cc(NC(=O)c4cncc(Br)c4)ccc3n2)CC1
inactive: growth inhibition [1] -4.93% | growth inhibition [2] -2.12% | viability increase [3] -6.22% | RAM network inhibition [4] -0.98%

COc1cc(OC)c(NS(=O)(=O)c2coc(C(N)=O)c2)cc1Cl
inactive: growth inhibition [1] -4.63% | growth inhibition [2] -4.55% | viability increase [3] -3.53% | viability [5] 105% | viability [6] 95.8% | RAM network inhibition [4] 6.88%

COc1ccc(C2C(C(C)=O)=C(O)C(=O)N2CCN(C)C)cc1OC (stereo not drawn)
inactive: growth inhibition [1] -17.7% | growth inhibition [2] -12.3% | viability increase [3] 0.21% | viability [5] 92.6% | viability [6] 96.9% | RAM network inhibition [4] 1.99%

N#CC(=C1SC=CS1)c1nc(-c2ccccc2)cs1
inactive: growth inhibition [1] 5.05% | growth inhibition [2] -6.89% | viability increase [3] -3.21% | viability [5] 84.4% | RAM network inhibition [4] 9.12%

CCCCOc1ccccc1NC(=O)CC1Nc2ccccc2NC1=O (stereo not drawn)
inactive: growth inhibition [1] 6.14% | growth inhibition [2] 0.91% | viability increase [3] -6.18% | RAM network inhibition [4] 7.51%

Cc1nnc(NC(=O)CSc2nnc(Cc3cccn3C)n2-c2cccc(C)c2C)s1
inactive: growth inhibition [1] 6.78% | growth inhibition [2] 31% | viability increase [3] -0.56% | viability [5] 100% | viability [6] 87.2% | RAM network inhibition [4] -0.2%

Cc1cc(Nc2cccc(Cl)c2)n2ncnc2n1
inactive: growth inhibition [1] -2.62% | growth inhibition [2] 7.42% | viability increase [3] -2.08% | viability [5] 95.9% | viability [6] 98.7% | RAM network inhibition [4] 1.67%

O=C1CCC(C(=O)NC2(C(=O)NC3CCCCC3)CCCCC2)N1 (stereo not drawn)
inactive: growth inhibition [1] -0.36% | growth inhibition [2] -2.28% | viability increase [3] 0.85% | viability [5] 99.6% | viability [6] 104% | RAM network inhibition [4] 1%

Cc1cccc(-c2nc(CS(=O)CC(=O)N3CCN(C)CC3)c(C)o2)c1 (stereo not drawn)
inactive: growth inhibition [1] -8.17% | growth inhibition [2] -8.82% | viability increase [3] -1.78% | viability [5] 95.9% | viability [6] 99.5% | RAM network inhibition [4] 2.3%

CC(Sc1nc(N2CCOCC2)nc(N2CCOCC2)n1)C(=O)Nc1ccccc1 (stereo not drawn)
inactive: growth inhibition [1] -18.4% | growth inhibition [2] -21.2% | viability increase [3] -1.56% | viability [5] 95.5% | viability [6] 93.2% | RAM network inhibition [4] 5.6%

Cc1cc2cc(CNC(=O)c3ccc(S(=O)(=O)N4CCOCC4)cc3)ccc2[nH]1
inactive: growth inhibition [1] -5.21% | growth inhibition [2] -10.8% | viability increase [3] 0.86% | viability [5] 99.5% | viability [6] 96.2% | RAM network inhibition [4] 5.69%

CCn1c(=O)c2cc(C(=O)NCc3cccs3)sc2c2ccccc21
inactive: growth inhibition [1] -11.3% | growth inhibition [2] -8.09% | viability increase [3] -5.17% | viability [5] 102% | viability [6] 95.9% | RAM network inhibition [4] 4.3%

CC(=O)c1cccc(NC(=O)CCS(=O)(=O)c2cccc3nonc23)c1
inactive: growth inhibition [1] -9.88% | growth inhibition [2] -7.91% | viability increase [3] -3.46% | viability [5] 93.5% | viability [6] 93.2% | RAM network inhibition [4] 3.02%

CCOC(=O)c1c(NC(=O)c2cccs2)sc2c1CCC2
inactive: growth inhibition [1] -13.6% | growth inhibition [2] -20.4% | viability increase [3] -0.45% | viability [5] 91.7% | viability [6] 90.4% | RAM network inhibition [4] 4.33%

O=C(Nc1nc2c(s1)CCCC2)c1cccnc1
inactive: growth inhibition [1] -5.66% | growth inhibition [2] -5.07% | viability increase [3] 0.28% | viability [5] 100% | viability [6] 92.2% | RAM network inhibition [4] 1.3%

CCCCn1c(CNC(C)=O)nc2ccccc21
inactive: growth inhibition [1] -2.36% | growth inhibition [2] 0.94% | viability increase [3] -1.24% | viability [5] 98.1% | viability [6] 100% | RAM network inhibition [4] 1.93%

CCOC(=O)Nc1ccc(S(=O)(=O)Nn2cnnc2)cc1
inactive: growth inhibition [1] -14.5% | growth inhibition [2] 1.07% | viability increase [3] 0% | viability [5] 89% | viability [6] 108% | RAM network inhibition [4] 3.94%

CC(C)OCCCNS(=O)(=O)c1ccc2c(c1)oc(=O)n2C
inactive: growth inhibition [1] -13.3% | growth inhibition [2] -6.73% | viability increase [3] -1.3% | viability [5] 101% | viability [6] 97% | RAM network inhibition [4] 0.04%

COc1ccc(C)cc1NS(=O)(=O)c1cccc2nonc12
inactive: growth inhibition [1] -8.6% | growth inhibition [2] -10.6% | viability increase [3] -3.24% | viability [5] 95.8% | viability [6] 94.3% | RAM network inhibition [4] 4.42%

Cc1ccc(C)c2[nH]c(=O)c(CCNC(=O)c3cc4ccccc4o3)cc12
inactive: growth inhibition [1] -2.5% | growth inhibition [2] -11.6% | viability increase [3] 1.81% | viability [5] 95.4% | viability [6] 91.2% | RAM network inhibition [4] 4.18%

CCOC(=O)c1c(NC(=O)c2ccc(Br)o2)sc(C)c1CC
inactive: growth inhibition [1] 1.51% | growth inhibition [2] -8.3% | viability increase [3] -0.6% | viability [5] 73.8% | viability [6] 70.3% | RAM network inhibition [4] 9.97%

O=C(OCC1COc2ccccc2O1)c1c(F)cccc1F (stereo not drawn)
inactive: growth inhibition [1] -5.97% | growth inhibition [2] -0.835% | viability increase [3] 2.01% | viability [5] 93% | viability [6] 95.8% | RAM network inhibition [4] 7.73%

O=C(CSc1oc(-c2ccccc2)nc1S(=O)(=O)c1ccc(F)cc1)NCC1CCCO1 (stereo not drawn)
inactive: growth inhibition [1] 4.64% | growth inhibition [2] 0.925% | viability increase [3] -3.53% | viability [5] 86.3% | viability [6] 89% | RAM network inhibition [4] 2.32%
